Screen size: about 320,000 compounds; about 2,100 (0.66%) were called active. Inconclusive results (about 53%) are left out. Calls follow the shape of the dose curve; as a rule, active = well fitted inhibition curve with a large enough effect in the signal ratio, with a control signal flat (not every such curve was filed as active); inconclusive = small, poorly fitted or top-dose-only effect, or effect the other way, or a change in a side signal; inactive = flat fitted curve, though single readings scatter; the % refers to the signal ratio. The full list was thinned out, with actives kept by preference.
Potency is read from the fitted curve at half-maximal effect.

The nature of the test: qHTS Assay for Lipid Storage Modulators in Drosophila S3 Cells.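 As to cell number change: cells counted by Cell Tracker Red CMTPX staining in the red channel.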 The conditions noted are these: BODIPY lipid droplet fluorescence, 18-24 h, cells fed with added oleic acid; cell number change: measured here: cell count max response; series mostly up to 46.1 µM. The method in brief: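 Drosophila S3 cells got compounds at several concentrations plus oleic acid (400 uM solution). Laser-scanning cytometry with 488 nm excitation read lipid droplets at 500-530 nm and cells at 575-640 nm. Percent activity was relative to 20 uM Triacsin C.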
Take `OCCNc1nc(NCc2ccccc2)c2ccccc2n1`: the Potency entry was “inactive” and the cell number change stood at -3.37%.

In the case of `CC(=O)Nc1ccc(Nc2nc(C)cc(C)n2)cc1`, the Potency result was “inactive” and the cell number change amounted to 7.77%.

Regarding `O=C(O)CCCCN1C(=O)/C(=C\c2ccc(OCc3ccccc3)c(OCc3ccccc3)c2)SC1=S`, the Potency entry is “inactive” and the cell number change was -10.9%.

Turning to `c1ccc(NC(=NCc2ccco2)c2ccccc2)cc1`, the Potency result is “inactive” and the cell number change came to 0.492%.

On to `Cc1ccc(S(=O)(=O)N2CCCCC2CCNC(=O)C(=O)NCc2ccccc2C)cc1` (stereo unspecified), for which the Potency is 9.2 µM (active).

With `O=C(Nc1cccc(Cl)c1)Nc1ccon1`, the Potency result is “inactive” and the cell number change is -26.2%.

For `O=[N+]([O-])c1ccccc1N/N=C/c1ccccc1`, the Potency entry was “inactive” and the cell number change is -10.2%.

As for `COc1ccc(C(C)(C)C)cc1NC(=O)c1cc(S(=O)(=O)N(C)C)ccc1N1CCCC1`, the Potency was 18.4 µM (active) and the cell number change was -23.6%.

On to `CC1CN(C(=O)c2ccccc2OCc2ccc(Cl)cc2Cl)CC(C)O1` (stereo unspecified), for which the Potency was 0.651 µM (active) and the cell number change stood at -15%.

Regarding `COc1ccccc1OCC(=O)Nc1ccc(Cl)cc1`, the Potency entry was “inactive” and the cell number change is -13.6%.

As for `CCOCCCNC(=O)C1CCCN(S(=O)(=O)c2cccc3nsnc23)C1` (stereo unspecified), the Potency result was “inactive” and the cell number change is -2.02%.

Turning to `COc1ccc(NCc2nnc(SCC(=O)NCc3ccco3)n2-c2ccccc2OC)cc1`, the Potency entry was “inactive” and the cell number change is 13.6%.

Take `CC(=O)c1cccc(NC(=O)COC(=O)c2ccc(S(C)(=O)=O)c([N+](=O)[O-])c2)c1`: the Potency entry is “inactive” and the cell number change was -10.3%.

Turning to `COc1ccc(C(=O)NC2CCCc3c2cnn3-c2cc(F)cc(F)c2)c(OC)c1OC` (stereo unspecified), the Potency entry is “inactive”.

As for `COC(=O)C1CCN(Cc2cc(=O)oc3cc(C)c(Cl)cc23)CC1`, the Potency result was “inactive” and the cell number change was found to be 14.6%.

Turning to `COCC(C)N1CCC(n2nccc2NC(=O)c2ccc3c(c2)OCO3)CC1` (stereo unspecified), the Potency entry is “inactive” and the cell number change is 11.7%.

As to `Cc1nn2c(=O)cc(COC(=O)c3ccc(NC(=O)C(C)(C)C)cc3)nc2s1`, the Potency was 3.66 µM (active) and the cell number change was 7.59%.

Take `C/C(N)=C(/C#N)C(=O)CSc1nnc(-c2ccc3c(c2)OCO3)o1`: the Potency result was “inactive” and the cell number change worked out at 22.5%.

As to `COc1cc(/C=C2\SC(=S)N(CC(=O)O)C2=O)ccc1OS(=O)(=O)c1ccc(C)cc1`, the Potency result is “inactive” and the cell number change is -2.94%.

For the molecule `Cc1ccc(C(=O)CSc2nnc(-c3ccccc3)n2-c2ccccc2)o1`, the Potency entry was “inactive” and the cell number change is 6.85%.

In the case of `O=C(NCCc1ccccc1)C1CCCN(C(=O)Nc2ccc(F)cc2)C1` (stereo unspecified), the Potency entry was “inactive” and the cell number change amounted to 16.8%.

As to `O=c1c(Cl)c(N2CCNCC2)cnn1C12CC3CC(CC(C3)C1)C2`, the Potency entry was “inactive” and the cell number change stood at 5.13%.

In the case of `CCn1cc(C(=O)N(C)CC(OC)OC)c(=O)c2cc(S(=O)(=O)N3CCOCC3)ccc21`, the Potency result was “inactive” and the cell number change is 3.42%.

In the case of `Cc1cc(-c2nc(C)c(C(=O)NNC(=O)NC(C)C)s2)no1`, the Potency result is “inactive” and the cell number change was 5.79%.

Turning to `COc1cccc(/C=C2\SC(=S)N(CCC(=O)N3CCCCC3CCO)C2=O)c1` (stereo unspecified), the Potency is 8.2 µM (active) and the cell number change was found to be -19.7%.

`Cc1cc(=O)oc2cc(OCC(=O)OCC(=O)N(C)C3CCS(=O)(=O)C3)ccc12` (stereo unspecified): the Potency result is “inactive” and the cell number change came out at 7.81%.

As for `CCN1CCN(C(=S)Nc2ccc(C(C)=O)cc2)CC1`, the Potency entry was “inactive”.

Take `O=C(O)c1cccc(Oc2ccccc2[N+](=O)[O-])c1`: the Potency result is “inactive” and the cell number change came out at -2.25%.

On to `COC(=O)c1ccccc1NC(=O)C1CCCO1` (stereo unspecified), for which the Potency result is “inactive” and the cell number change stood at -0.0238%.

In the case of `CCOc1cc(CNCC2CCCN2CC)cc(Cl)c1OC` (stereo unspecified), the Potency result is “inactive” and the cell number change was 12.4%.

For `O=c1[nH]c2ccccc2nc1C(Cl)c1ccccc1` (stereo unspecified), the Potency result was “inactive” and the cell number change was 23.2%.

Take `CCCOc1ccc(C(=O)O)cc1`: the Potency entry is “inactive” and the cell number change worked out at 0.594%.

Consider `CCOC(=O)c1ccc(NS(=O)(=O)c2c(C)[nH]c(C)c2C(=O)N2CCCCC2)cc1`, for which the Potency result is “inactive”.

On to `O=C1Cc2ccccc2C(=O)N1c1ccccc1`, for which the Potency was 10.3 µM (active) and the cell number change was 9.57%.

As for `COc1ccc(-n2nc([N+](=O)[O-])c(=NCCc3ccc(OC)c(OC)c3)n2O)cc1`, the Potency is 0.82 µM (active) and the cell number change amounted to -7.82%.

For the molecule `COc1ccccc1CN1CCSCC1`, the Potency is 23.1 µM (active) and the cell number change was -20%.

Consider `Cc1ccccc1-n1c(SCC(=O)N2CCOCC2)nc(O)c(Cc2ccccc2)c1=O`, for which the Potency entry is “inactive” and the cell number change turned out to be 15.6%.

With `Cc1ccc(S(=O)(=O)CC(=O)N2CCCC2)cc1`, the Potency entry was “inactive” and the cell number change was -4.5%.

With `Cc1ccc(CSc2ncnc3c2cnn3-c2ccc(C)cc2)cc1`, the Potency result is “inactive” and the cell number change is -6.49%.

For the molecule `O=C(CN1C(=O)NC2(CCc3ccccc32)C1=O)c1ccccc1` (stereo unspecified), the Potency result was “inactive” and the cell number change was 29.9%.

For `Cc1cc(N/N=C/c2ccc(O)cc2O)nc(N2CCOCC2)n1`, the Potency result was “inactive” and the cell number change came to -4.63%.

For `CC(C)CC(NC(=O)COc1ccccc1)C(=O)O` (stereo unspecified), the Potency result is “inactive” and the cell number change came out at 23.7%.

Consider `Cc1ccc(-n2nc3c(=O)n(CC(=O)NCc4ccc(C)o4)nc(C)c3c2C)cc1`, for which the Potency entry is “inactive” and the cell number change was -10.7%.

For `CC(C)C(=O)N1CCN(c2ccccc2NC(=O)COc2ccccc2)CC1`, the Potency entry was “inactive” and the cell number change is -6.41%.

Turning to `CCOC(=O)c1sc(=NC(=O)c2ccc(OC)c(OC)c2)n(C)c1C`, the Potency entry is “inactive” and the cell number change turned out to be 0.273%.
